This passage reports Potency results from PubChem BioAssay (Tox21).

Structures are written as SMILES. Several values for one entry are separate records, joined by “and”; a condition that tells them apart may be missing. Identical values can stand only once. Inconclusive results are not listed. A call without a number means that no potency is given here. Some compounds were tested as several samples or in several runs, with calls that do not always agree. Activity calls are given as the source filed them. The call rests on the fitted dose curve; in most records, active means well fitted curve in the direction sought with a large enough effect in the repeat runs; inconclusive means weak or mixed curves; inactive means no such curve, though single readings can be large; an effect the other way counts as inactive or inconclusive.
Further: nearly all actives have a fitted effect of over 50% in size.

Voltage-gated inwardly rectifying potassium channel KCNH2 (Homo sapiens), sequence (Q12809 whole entry, looked up): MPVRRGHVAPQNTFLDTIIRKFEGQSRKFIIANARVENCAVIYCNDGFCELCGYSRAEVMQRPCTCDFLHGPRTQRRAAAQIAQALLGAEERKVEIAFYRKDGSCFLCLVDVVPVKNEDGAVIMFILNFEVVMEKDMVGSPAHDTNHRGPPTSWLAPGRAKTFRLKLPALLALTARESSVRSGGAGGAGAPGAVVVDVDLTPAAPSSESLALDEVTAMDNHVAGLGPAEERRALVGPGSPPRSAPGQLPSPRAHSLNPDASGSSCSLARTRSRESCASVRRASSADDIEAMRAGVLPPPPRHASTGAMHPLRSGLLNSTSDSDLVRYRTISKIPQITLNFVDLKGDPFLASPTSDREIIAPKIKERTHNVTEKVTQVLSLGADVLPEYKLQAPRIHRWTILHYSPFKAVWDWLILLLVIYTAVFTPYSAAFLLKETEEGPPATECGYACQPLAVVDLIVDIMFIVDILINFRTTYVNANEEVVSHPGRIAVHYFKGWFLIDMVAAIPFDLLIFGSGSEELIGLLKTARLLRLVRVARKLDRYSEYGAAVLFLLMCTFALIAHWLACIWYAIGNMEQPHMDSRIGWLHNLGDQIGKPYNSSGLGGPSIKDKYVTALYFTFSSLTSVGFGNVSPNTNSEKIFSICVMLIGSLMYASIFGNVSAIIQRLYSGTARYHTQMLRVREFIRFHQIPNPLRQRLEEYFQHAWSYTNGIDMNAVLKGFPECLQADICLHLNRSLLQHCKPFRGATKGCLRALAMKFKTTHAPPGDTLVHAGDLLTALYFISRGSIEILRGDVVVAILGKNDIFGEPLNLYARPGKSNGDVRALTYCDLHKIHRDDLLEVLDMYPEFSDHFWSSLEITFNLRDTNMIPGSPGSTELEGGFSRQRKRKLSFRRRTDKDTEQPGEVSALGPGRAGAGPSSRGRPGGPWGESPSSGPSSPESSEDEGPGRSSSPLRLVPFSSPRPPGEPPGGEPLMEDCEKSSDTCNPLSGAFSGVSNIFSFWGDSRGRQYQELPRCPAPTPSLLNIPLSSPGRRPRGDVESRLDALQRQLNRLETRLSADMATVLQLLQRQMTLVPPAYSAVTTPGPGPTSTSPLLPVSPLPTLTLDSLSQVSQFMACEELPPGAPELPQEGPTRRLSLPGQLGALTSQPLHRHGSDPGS
Cytochrome P450 1A2 (Homo sapiens), sequence (P05177 whole entry, looked up): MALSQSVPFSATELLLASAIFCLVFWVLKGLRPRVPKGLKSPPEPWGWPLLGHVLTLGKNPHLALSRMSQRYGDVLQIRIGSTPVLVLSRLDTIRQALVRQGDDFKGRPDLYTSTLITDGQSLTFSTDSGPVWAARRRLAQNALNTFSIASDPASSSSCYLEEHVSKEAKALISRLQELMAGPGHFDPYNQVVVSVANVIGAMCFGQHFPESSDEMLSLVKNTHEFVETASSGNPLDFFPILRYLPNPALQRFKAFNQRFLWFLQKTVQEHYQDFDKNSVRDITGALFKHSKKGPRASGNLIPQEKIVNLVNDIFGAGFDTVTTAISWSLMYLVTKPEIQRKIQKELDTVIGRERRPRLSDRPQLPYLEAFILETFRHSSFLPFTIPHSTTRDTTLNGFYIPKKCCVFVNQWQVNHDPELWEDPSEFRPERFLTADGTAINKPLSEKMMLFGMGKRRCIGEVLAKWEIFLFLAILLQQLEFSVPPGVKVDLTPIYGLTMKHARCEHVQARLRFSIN

The target in the first experiment is Cytochrome P450 2C9 (Homo sapiens) (UniProt P11712). The experiment can be described thus: Cytochrome P450 Family 2 Subfamily C Member 9 (CYP2C9) small molecule antagonists: luciferase reporter qHTS assay (AID 1671198). Further: potency means the concentration at half of the fitted maximal effect. The following applies: P450-Glo CYP2C9 enzyme assay, luciferin luminescence; series mostly up to 115 µM. The procedure, abridged: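 P450-Glo proluciferin substrate with CYP2C9 enzyme; 10 min RT preincubation, then NADPH regeneration 1 h at 37C; luciferin detection reagent 20 min RT, luminescence in relative luminescence units.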
Cytochrome P450 2C9 (Homo sapiens), sequence (P11712 whole entry, looked up): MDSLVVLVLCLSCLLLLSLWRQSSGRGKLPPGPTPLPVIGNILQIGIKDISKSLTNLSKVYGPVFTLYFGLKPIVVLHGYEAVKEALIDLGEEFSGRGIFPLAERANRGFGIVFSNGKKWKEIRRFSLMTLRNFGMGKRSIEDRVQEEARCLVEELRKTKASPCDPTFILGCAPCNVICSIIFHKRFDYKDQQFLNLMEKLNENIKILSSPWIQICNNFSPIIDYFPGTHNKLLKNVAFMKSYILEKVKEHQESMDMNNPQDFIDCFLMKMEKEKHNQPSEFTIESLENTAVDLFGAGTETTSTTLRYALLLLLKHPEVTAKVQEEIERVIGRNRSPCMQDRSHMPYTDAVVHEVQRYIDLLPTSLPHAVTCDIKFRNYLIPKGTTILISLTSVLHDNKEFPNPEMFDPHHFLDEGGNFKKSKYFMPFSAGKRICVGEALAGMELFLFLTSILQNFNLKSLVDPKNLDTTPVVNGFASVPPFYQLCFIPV
Background: A reporter such as luciferase makes a cellular process visible.
Regarding `COc1ccccc1O`, the Potency result is “inactive”.

Regarding `C=CCOC(=O)CC(C)C`, the Potency entry is “inactive”.

With `CCCCOCCOCCOC(C)=O`, the Potency result was “inactive”.

For `Cc1ccc(O)c(-n2nc3ccccc3n2)c1`, the Potency was 8.87 µM (active) and 7.1 µM (active) and 8.71 µM (active).

As for `O=C(OCc1ccccc1)c1ccccc1`, the Potency was 40 µM (active) and 63.3 µM (active).

As for `CC(C)(C)CC(C)(C)c1ccc(O)c(-n2nc3ccccc3n2)c1`, the Potency was 20.3 µM (active) and 10 µM (active) and 12.3 µM (active).

With `Cc1cccc2ccccc12`, the Potency entry was “inactive”.

As for `CC1=NN(c2ccccc2)C(=O)C1`, the Potency is 11.3 µM (active) and 11.2 µM (active) and 17.4 µM (active).

For the compound `CC(=O)CCC(C)C`, the Potency result was “inactive”.

For the compound `COc1ccc(C(=O)c2ccccc2)c(O)c1`, the Potency is 39.3 µM (active) and 35.6 µM (active) and 24.5 µM (active).

With `N[C@@H](Cc1c[nH]c2ccccc12)C(=O)O`, the Potency was 71.1 µM (active).

Regarding `NC(=O)N1c2ccccc2C=Cc2ccccc21`, the Potency result was “inactive”.

Take `CC1(C)O[C@@H]2[C@@H](CO[C@@]3(COS(N)(=O)=O)OC(C)(C)O[C@@H]23)O1`: the Potency result is “inactive”.

In a further experiment the target is Cytochrome P450 1A2 (Homo sapiens) (UniProt P05177). Briefly: Cytochrome P450 Family 1 Subfamily A Member 2 (CYP1A2) small molecule antagonists: luciferase reporter qHTS assay (AID 1671199). Further: potency means the concentration at half of the fitted maximal effect. The following applies: P450-Glo CYP1A2 enzyme, luciferin luminescence, 1 h; series mostly up to 115 µM. The procedure, abridged:
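Room-temperature CYP1A2 reaction with proluciferin substrate: compounds added from DMSO, 10 min preincubation, NADPH regeneration for 1 h. Luciferin detection reagent then added; luminescence recorded as RLU.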
With `COc1ccccc1O`, the Potency result was “inactive and 52.6 µM (active)”.

`C=CCOC(=O)CC(C)C`: the Potency entry was “inactive”.

In the case of `C#C[C@]1(O)CC[C@H]2[C@@H]3CCc4cc(O)ccc4[C@H]3CC[C@@]21C`, the Potency entry was “inactive and 17.4 µM (active)”.

Regarding `CCCCOCCOCCOC(C)=O`, the Potency entry is “inactive”.

For `CC(C)Cc1ccc(C(C)C(=O)O)cc1` (stereo unspecified), the Potency result is “inactive”.

Regarding `Cc1cccc(C)c1O`, the Potency was 36.1 µM (active).

For `CCn1cc(C(=O)O)c(=O)c2ccc(C)nc21`, the Potency result is “inactive”.

Regarding `C#C[C@]1(O)CC[C@H]2[C@@H]3CCC4=CC(=O)CC[C@@H]4[C@H]3CC[C@@]21CC`, the Potency entry was “inactive”.

In the case of `Cc1ccc(O)c(-n2nc3ccccc3n2)c1`, the Potency was 2.23 µM (active) and 1.42 µM (active) and 2.57 µM (active).

`O=C(OCc1ccccc1)c1ccccc1`: the Potency is 31.8 µM (active) and 35.6 µM (active) and 13.8 µM (active).

On to `Cc1cccc2ccccc12`, for which the Potency result was “inactive”.

Take `CC(=O)/C=C/C1=C(C)CCCC1(C)C`: the Potency result is “inactive”.

Regarding `C=C(C)C(N)=O`, the Potency result was “inactive”.

For the compound `CO[C@H]1C=CO[C@@]2(C)Oc3c(C)c(O)c4c(O)c(c(/C=N/N5CCN(C)CC5)c(O)c4c3C2=O)NC(=O)/C(C)=C\C=C[C@H](C)[C@H](O)[C@@H](C)[C@@H](O)[C@@H](C)[C@H](OC(C)=O)[C@@H]1C`, the Potency entry is “inactive”.

Consider `COc1ccc(C(=O)c2ccccc2)c(O)c1`, for which the Potency was 19.7 µM (active) and 22.4 µM (active) and 12.9 µM (active).

Take `NC(=O)N1c2ccccc2C=Cc2ccccc21`: the Potency entry is “inactive”.

Consider `CC1(C)O[C@@H]2[C@@H](CO[C@@]3(COS(N)(=O)=O)OC(C)(C)O[C@@H]23)O1`, for which the Potency entry was “inactive”.

In another experiment the target is Voltage-gated inwardly rectifying potassium channel KCNH2 (Homo sapiens) (UniProt Q12809). The experiment can be described thus: Human Ether-a-go-go-Related Gene (hERG) channel small molecule antagonists: fluorescence cell-based qHTS assay (AID 1671200). The following applies: hERG-U2OS cells, FluxOR thallium flux fluorescence; series mostly up to 76.8 µM. The procedure, abridged:
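Thallium flux as potassium surrogate: FluxOR II dye loaded 1 h at room temperature into hERG-expressing U2OS cells, then stimulus buffer added after 10 min. Kinetic 480 nm excitation/540 nm emission read, 2 min.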
(In general: Block of hERG is tested as a sign of cardiac risk.)
As for `C#C[C@]1(O)CC[C@H]2[C@@H]3CCc4cc(O)ccc4[C@H]3CC[C@@]21C`, the Potency result was “inactive”.

Regarding `CC(C)Cc1ccc(C(C)C(=O)O)cc1` (stereo unspecified), the Potency entry is “inactive”.

Consider `Cc1cccc(C)c1O`, for which the Potency entry was “inactive”.

With `CCn1cc(C(=O)O)c(=O)c2ccc(C)nc21`, the Potency entry was “inactive”.

For the compound `C[C@]12CC[C@@H]3c4ccc(O)cc4CC[C@H]3[C@@H]1CCC2=O`, the Potency entry was “inactive”.

`C#C[C@]1(O)CC[C@H]2[C@@H]3CCC4=CC(=O)CC[C@@H]4[C@H]3CC[C@@]21CC`: the Potency result is “inactive”.

Regarding `Cn1cnc2c1c(=O)[nH]c(=O)n2C`, the Potency entry is “inactive”.

With `C[C@]12C=CC(=O)C=C1CC[C@@H]1[C@@H]2C(=O)C[C@@]2(C)[C@H]1CC[C@]2(O)C(=O)CO`, the Potency entry was “inactive”.

With `CC(C)(C)CC(C)(C)c1ccc(O)c(-n2nc3ccccc3n2)c1`, the Potency entry was “inactive”.

For the compound `C=C(C)C(N)=O`, the Potency result is “inactive”.

With `NC(=O)NO`, the Potency entry was “inactive”.

Turning to `CCOC(=O)C(C)(C)Oc1ccc(Cl)cc1`, the Potency result was “inactive”.

As to `CCc1cc(C(N)=S)ccn1`, the Potency entry is “inactive”.

With `CC(=O)CCC(C)C`, the Potency entry is “inactive”.

As to `CO[C@H]1C=CO[C@@]2(C)Oc3c(C)c(O)c4c(O)c(c(/C=N/N5CCN(C)CC5)c(O)c4c3C2=O)NC(=O)/C(C)=C\C=C[C@H](C)[C@H](O)[C@@H](C)[C@@H](O)[C@@H](C)[C@H](OC(C)=O)[C@@H]1C`, the Potency result was “inactive”.

For the next experiment, the target named is Cytochrome P450 3A4 (Homo sapiens) (UniProt P08684). Briefly: Cytochrome P450 Family 3 Subfamily A Member 4 (CYP3A4) small molecule antagonists: luciferase reporter qHTS assay (AID 1671201). Further: potency means the concentration at half of the fitted maximal effect. As to conditions: P450-Glo CYP3A4 enzyme, luciferin luminescence, 1 h; series mostly up to 115 µM. The procedure, abridged: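 Recombinant human CYP3A4 converts a proluciferin substrate to luciferin over 1 h at room temperature after NADPH regeneration solution is added (compound preincubated 10 min); detection reagent stops reaction, luminescence read 20 min later as relative units.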
Cytochrome P450 3A4 (Homo sapiens), sequence (P08684 whole entry, looked up): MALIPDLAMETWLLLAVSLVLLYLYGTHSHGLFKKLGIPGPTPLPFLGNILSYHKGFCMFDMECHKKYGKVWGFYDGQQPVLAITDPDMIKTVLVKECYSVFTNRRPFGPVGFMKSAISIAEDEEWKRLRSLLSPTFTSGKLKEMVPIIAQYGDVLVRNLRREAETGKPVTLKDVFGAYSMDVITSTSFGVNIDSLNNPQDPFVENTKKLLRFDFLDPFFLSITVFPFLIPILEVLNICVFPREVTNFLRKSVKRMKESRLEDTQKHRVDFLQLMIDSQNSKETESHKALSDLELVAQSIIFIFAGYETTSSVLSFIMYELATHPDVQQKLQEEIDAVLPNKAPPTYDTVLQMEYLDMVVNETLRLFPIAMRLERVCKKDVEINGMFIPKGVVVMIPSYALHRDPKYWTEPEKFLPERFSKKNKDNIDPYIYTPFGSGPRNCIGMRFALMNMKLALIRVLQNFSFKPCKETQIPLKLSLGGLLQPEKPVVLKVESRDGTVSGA
As for `COc1ccccc1O`, the Potency result was “inactive”.

Consider `C=CCOC(=O)CC(C)C`, for which the Potency entry was “inactive”.

In the case of `CCCCOCCOCCOC(C)=O`, the Potency entry is “inactive”.

On to `CC(C)Cc1ccc(C(C)C(=O)O)cc1` (stereo unspecified), for which the Potency result was “inactive”.

As to `Cc1cccc(C)c1O`, the Potency result is “inactive”.

On to `CCn1cc(C(=O)O)c(=O)c2ccc(C)nc21`, for which the Potency result is “inactive”.

With `C[C@]12C[C@H](O)[C@H]3[C@@H](CCC4=CC(=O)CC[C@@]43C)[C@@H]1CC[C@@H]2C(=O)CO`, the Potency entry is “inactive”.

Turning to `Cc1ccc(O)c(-n2nc3ccccc3n2)c1`, the Potency was 22.3 µM (active) and 25.2 µM (active).

Turning to `Cc1c(N(C)CS(=O)(=O)O)c(=O)n(-c2ccccc2)n1C`, the Potency result was “inactive”.

Turning to `NC(N)=NC(N)=NCCc1ccccc1`, the Potency result is “inactive”.

Regarding `O=C(OCc1ccccc1)c1ccccc1`, the Potency result was “inactive”.

For `CC(C)(C)CC(C)(C)c1ccc(O)c(-n2nc3ccccc3n2)c1`, the Potency entry was “inactive”.

In the case of `Cc1cccc2ccccc12`, the Potency result is “inactive”.

On to `CC(=O)/C=C/C1=C(C)CCCC1(C)C`, for which the Potency is 35.6 µM (active).

On to `C=C(C)C(N)=O`, for which the Potency entry is “inactive”.

On to `CC1=NN(c2ccccc2)C(=O)C1`, for which the Potency entry is “inactive”.

For the compound `CC(=O)CCC(C)C`, the Potency entry was “inactive”.

On to `COc1ccc(C(=O)c2ccccc2)c(O)c1`, for which the Potency entry was “inactive”.

Regarding `N[C@@H](Cc1c[nH]c2ccccc12)C(=O)O`, the Potency result is “inactive”.

In the case of `NC(=O)N1c2ccccc2C=Cc2ccccc21`, the Potency result was “inactive”.

Turning to `CC1(C)O[C@@H]2[C@@H](CO[C@@]3(COS(N)(=O)=O)OC(C)(C)O[C@@H]23)O1`, the Potency entry is “inactive”.
